This is a sample that favours compounds with a hit; in the whole collection about 1.5% have one here.
S1P2 blocker: blocks the human S1P2 receptor | AID 736 | cell-based S1P2 antagonist assay, inhibition at 5 uM | hit rate 0.21% among 97,000 | inhibition, % at 5 µM | O95136; in the data active = inhibition above about 45%;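 also: CRE beta-lactamase reporter cells expressing human S1P2 stimulated with S1P; 0% = agonist at EC80 alone and 100% = agonist plus reference antagonist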
S1P2 agonist: agonists of human S1P2 receptor | O95136 | S1P2-expressing cell line, agonist reporter read-out | activation, % at 4.5 µM | hit rate 0.46% among 97,000 | AID 729; in the data active = activation above about 16%;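 also: 0% = vehicle low control and 100% = maximal reference agonist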
CD11b adhes inh: inhibitors of human CD11b/CD18 binding to fibrinogen; K562 CD11b/CD18 adhesion to fibrinogen, ATPlite luminescence; Mn2+ added to activate the integrin; inhibition, % at 10 µM; hit rate 0.54% among 93,000; AID 1497;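 active = primary inhibition of 50% or more at 10 µM, then 40% or more on retest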
GALR2 ag: agonists of human galanin receptor 2 (GALR2). GALR2-expressing cells, agonist activation read-out. activation, % (no concentration beside the values). AID 803. O43603. hit rate 0.48% among 140,000; in the data active = activation above about 5%, passing the limit was not always enough;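 also: 0% = vehicle buffer wells and 100% = reference agonist at full effect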
Target sequence (O43603 whole entry, looked up): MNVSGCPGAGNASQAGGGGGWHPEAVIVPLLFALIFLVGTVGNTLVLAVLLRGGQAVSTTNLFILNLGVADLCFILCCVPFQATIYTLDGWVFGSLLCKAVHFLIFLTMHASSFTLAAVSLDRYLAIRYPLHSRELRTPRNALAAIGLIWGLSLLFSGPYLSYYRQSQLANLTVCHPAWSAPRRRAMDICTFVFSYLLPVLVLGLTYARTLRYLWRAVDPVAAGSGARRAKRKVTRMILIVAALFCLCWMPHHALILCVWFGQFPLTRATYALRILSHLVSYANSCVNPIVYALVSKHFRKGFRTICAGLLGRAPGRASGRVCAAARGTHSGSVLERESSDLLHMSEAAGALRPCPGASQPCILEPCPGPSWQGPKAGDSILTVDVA
Mac1 fbg enh: CD11b/CD18-fibrinogen binding enhancement. P05107+P11215. K562 CD11b/CD18 adhesion to fibrinogen, ATPlite luminescence. activation, % at 10 µM. hit rate 0.07% among 93,000. AID 1499;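 active = 10 µM primary screen giving 50% or more activity, confirmed by 40% or more on retest at that dose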
GALR2 blocker: blocks the human galanin receptor 2 | inhibition, % at 4 µM | hit rate 0.39% among 140,000 | GALR2-expressing cells, antagonist mode | O43603; in the data active = inhibition above about 27%;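 also: cells stimulated with galanin 1-16 at roughly its EC80; 0% = agonist challenge control and 100% = basal control without agonist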
The depositor's hits bear a star; · = not tested or not shown.

SMILES | S1P2 blocker | S1P2 agonist | CD11b adhes inh | GALR2 ag | Mac1 fbg enh | GALR2 blocker
CC1CCN(c2nc3ccc(C(=O)N4CCN(Cc5ccc6c(c5)OCO6)CC4)cc3s2)CC1 | 19.2 | -5.0 | 55.8* | -1.3 | -4.2 | -11.7
COc1cc(NC(=O)CSc2ncnc3c2cnn3Cc2ccccc2)cc(OC)c1 | 11.7 | -3.3 | 64.0* | -1.3 | -0.4 | -0.1
NC(=O)[C@H](Cc1cc2ccccc2s1)NC(=O)[C@@H]1CC2(CC(c3cccc(NC(=O)[C@@H]4CCC(=O)N4)c3)=NO2)CN1C(=O)/C=C/c1c(F)cccc1Cl (stereo partly specified) | 10.4 | -7.5 | 0.7 | -3.1 | 148.1* | 2.3
CCn1nc(NC(=O)c2ccccn2)c2cc3cccc(C)c3nc21 | -32.7 | 18.6* | -8.0 | 6.2 | -4.7 | -17.2
CCOC(=O)COc1ccc2ccccc2c1/C=C/[N+](=O)[O-] | · | · | -4.7 | 2.5 | 3.8 | 25.8
Cc1ccc2nc3c(cc(C#N)c(=O)n3-c3nccs3)c(=O)n2c1 | · | · | 0.0 | 26.6* | -1.4 | -21.7
COC(=O)C1=CN(C(C)C)C=C(C(=O)OC)C1c1cc(Br)c(OC)c(OC)c1 | -24.2 | 17.7* | · | 21.8* | · | 3.4
CN(C)c1nc(N)nc(CSc2n[nH]c(-c3ccccc3)n2)n1 | -29.9 | 30.6* | 1.9 | -1.8 | 2.3 | -1.2
CON/C=C(\C=Nc1ccc(F)cc1)c1ncc(C(F)(F)F)cc1Cl | 62.5* | -8.6 | -1.3 | -2.7 | 12.2 | -3.5
Cc1ccc(C2CC(=O)c3cnc(N4CCc5ccccc5C4)nc3C2)cc1 (stereo unspecified) | 3.0 | 580.9* | · | -3.6 | · | -4.8
CCCC(=O)OCCNc1cc(Sc2nccn2C)c2nonc2c1[N+](=O)[O-] | · | · | · | 6.2* | · | 3.8
COC(=O)c1cc(NC(=O)c2ccc(Cn3cc(Cl)cn3)o2)cc(C(=O)OC)c1 | -19.4 | -4.0 | -2.9 | -4.3 | 76.1 | 6.8
CCC(Oc1ccccc1)C(=O)NCCOC (stereo unspecified) | · | · | · | -0.5 | · | -3.0
O=C1CCCN1CCCNc1ncnc2c1[nH]c1ccc(Cl)cc12 | 11.4 | 17.0* | 0.5 | -1.3 | -4.1 | -18.1
CC(C)Cn1c(N)c(C(=O)COC(=O)c2ccncc2)c(=O)n(C)c1=O | -13.1 | -2.9 | · | -1.0 | · | 1.9
O=[N+]([O-])c1ccc(N2CCC(O)CC2)nc1 | · | · | · | -2.1 | · | 6.7
COc1ccc(C(=O)O/N=C(\C)c2ccccc2)cc1 | -16.9 | -3.4 | 28.8 | -0.2 | -5.9 | 6.9
CCOC(=O)CN(C(=O)CSc1nnc(CNc2ccc(F)cc2)n1C)c1ccccc1 | -2.4 | -6.4 | 12.8 | -1.0 | 3.2 | -3.3
CCCc1cc(C(=O)OC)c(NC(=O)c2cc(C)on2)s1 | -10.0 | -2.7 | · | -3.7 | · | 8.3
COc1ccc(OC)c(NC(=O)Cc2nn(C)c(=O)c3ccccc23)c1 | -17.9 | -0.3 | · | -1.8 | · | 8.6
CCN1/C(=C2\C(=O)N(C)C(=S)N2C)C=Cc2cc(C)ccc21 | · | · | · | 1.3 | · | -3.9
CCOC(=O)c1c(NC(=O)CSc2n[nH]c(CNc3ccccc3)n2)sc(C)c1C | -16.3 | -1.8 | · | -0.1 | · | -2.0
COCCn1nnnc1CN1CCN2CCCC2C1 (stereo unspecified) | 10.4 | 43.5* | 2.3 | -1.2 | 2.4 | -4.3
COc1ccc(C2CC(c3c(O)cc(C)oc3=O)=NCCS2)c(OC)c1 (stereo unspecified) | · | · | 13.2 | 0.4 | 1.2 | 27.7*
CCOC(=O)c1c(-c2ccc(-c3ccccc3)cc2)csc1NC(=O)c1cccc(N2C(=O)CCC2=O)c1 | · | · | 10.8 | -0.9 | -5.2 | 3.7
SMILES | S1P2 blocker | S1P2 agonist | CD11b adhes inh | GALR2 ag | Mac1 fbg enh | GALR2 blocker
COc1cc2c(cc1OC)-c1cc(NC3CCCCC3)nc(=O)n1CC2 | -32.3 | 33.1* | -8.3 | -0.7 | -6.1 | 5.4
Cc1cccc(N=c2oc3cc(O)ccc3cc2C(N)=O)c1 | -43.4 | 29.8* | 25.3 | 66.1* | -5.6 | -28.1
COc1ccccc1N=Nc1nc(-c2ccccc2)c(-c2ccccc2)[nH]1 | · | · | 35.2 | 4.5 | 3.1 | 22.1
COc1ccc(CCNc2nc(-c3sc(C)nc3C)cs2)cc1OC | 15.4 | -5.9 | 59.5* | -1.4 | -6.7 | 1.1
COC(=O)c1ccc(/C(O)=C(\C#N)c2nc3ccccc3s2)cc1 | 10.2 | -8.4 | 103.1* | -1.5 | -9.7 | 6.4
O=C(O)c1cnc(-c2ccccc2)nc1Sc1cccc(Cl)c1 | 6.1 | -6.1 | 61.7* | -1.3 | -5.5 | 2.8
